# Legend:
# Assay type in all cases: functional
# [1] = molecular target: Solute carrier family 2, facilitated glucose transporter member 1 (Homo sapiens) (UniProt P11166); experiment: ST_JUDE_LEISH: Cytotoxicity at 2uM final concentration against transgenic Leishmania Mexicana promastigotes LmGLUT1 that are glucose transport deficient and complemented with the human glucose transporter GLUT1. Activity is measured by DNA content using SYBR green in vitro
# [2] = molecular target: Hexose transporter 1 (Plasmodium falciparum) (UniProt O97467); experiment: ST_JUDE_LEISH: Cytotoxicity at 2uM final concentration against transgenic Leishmania Mexicana promastigotes LmPfHT that are glucose transport deficient and complemented with the Plasmodium falciparum hexose transporter. Activity is measured by DNA content using SYBR green in vitro
# [3] = molecular target: Glucose transporter (Leishmania mexicana) (UniProt O61059); experiment: ST_JUDE_LEISH: Cytotoxicity at 2uM final concentration against transgenic Leishmania Mexicana promastigotes LmGT2 that are glucose transport deficient and complemented with the L. Mexicana glucose transporter 2. Activity is measured by DNA content using SYBR green in vitro
# Chain of Solute carrier family 2, facilitated glucose transporter member 1 (Homo sapiens) (P11166 whole entry): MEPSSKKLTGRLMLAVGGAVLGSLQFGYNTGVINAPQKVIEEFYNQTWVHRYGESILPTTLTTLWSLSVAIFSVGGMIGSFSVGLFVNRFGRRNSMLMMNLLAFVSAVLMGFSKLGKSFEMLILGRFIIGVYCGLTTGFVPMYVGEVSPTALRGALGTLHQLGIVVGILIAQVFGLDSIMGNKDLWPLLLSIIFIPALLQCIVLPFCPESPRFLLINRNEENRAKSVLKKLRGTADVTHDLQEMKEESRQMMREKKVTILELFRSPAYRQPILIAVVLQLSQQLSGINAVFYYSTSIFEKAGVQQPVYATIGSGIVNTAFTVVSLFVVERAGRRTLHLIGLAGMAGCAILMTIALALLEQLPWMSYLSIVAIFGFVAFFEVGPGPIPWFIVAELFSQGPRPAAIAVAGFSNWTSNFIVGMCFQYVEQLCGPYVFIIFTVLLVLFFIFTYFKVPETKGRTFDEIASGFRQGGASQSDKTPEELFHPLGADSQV
Compound,inhibition [1] [%],inhibition [2] [%],inhibition [3] [%]
COc1ccc(-c2ccc(NC(=O)c3ccc(Cl)cc3)cc2)cc1CN1CCCN(C)CC1,5.26,4.81,5.6
COc1ccc2nc3cc(Cl)ccc3c(NCCN3CCN(C)CC3)c2c1,4.56,3.95,3.79
CN(C)CCCOc1ccccc1CN1CC[C@H](NC(=O)c2ccc(Cl)c(Cl)c2)C1,-0.17,-0.54,-2.05
COc1ccc(N2CCN(CCc3ccc(NC(=O)c4ccc([N+](=O)[O-])cc4)cc3)CC2)c(OC)c1,9.1,6.72,6.07
COC(=O)CCCCOc1cc(Cc2cnc(N)nc2N)cc(OC)c1OC,2.26,1.3,1.88
CCn1c(-c2nonc2N)nc2c(-c3cccc(NC(=O)NC45CC6CC(CC(C6)C4)C5)c3)ncc(OCCCN)c21,2.53,1.83,2.53
COc1ccc(-c2ccc(NC(=O)c3ccc(C#N)cc3)cc2)cc1CN1CCC(O)CC1,-0.1,-0.59,-0.53
CC(C)n1ncc2c(C(=O)N3CCCc4ccccc43)cc(-c3ccccc3)nc21,4.46,2.95,3.97
Cc1[nH]c2ccccc2c1C(=O)CSc1nn(-c2ccccc2)c(=S)s1,5.67,7.39,2.44
O=C(Nc1ccc(Br)c(C(F)(F)F)c1)c1cccc([N+](=O)[O-])c1,3.35,2.2,-0.11
Oc1ccccc1CN1CCCC(COC(c2ccc(F)cc2)c2ccc(F)cc2)C1 (stereo not drawn),3.68,3.28,0.55
COc1ccccc1CNC(=O)c1cc(Br)cc(N2CCN(c3ccncc3)CC2)c1,1.71,2.47,0.83
Fc1ccc(COc2ccc(Nc3ncnc4ccc(I)cc34)cc2Cl)cc1,20.3,5.02,1.83
CCN1CCC(N(Cc2ccc(-c3ccc(C(F)(F)F)cc3)cc2)C(=O)Cn2c(CCc3cccc(F)c3F)cc(=O)c3ccc(OCc4ccccc4)cc32)CC1,3.79,3.24,3.52
COc1ccc(-c2ccc(CNC(=O)c3ccc(Cl)cc3)c(F)c2)cc1CN1CCCN(C)CC1,3.27,0.3,1.71
COc1ccc2nccc([C@@H](O)CN3CCC(NC(=O)C(c4ccccc4C)N4CCC(Cc5ccccc5)CC4)CC3)c2c1 (stereo partly drawn),1.73,1.16,2.38
CCCCCCCN(Cc1ccc(OC(C)(C)C(=O)OCC)cc1)C(=O)Nc1ccccc1OC(F)(F)F,0,-1.12,1.43
COc1ccc(C2SCC(=O)N2CCc2ccc(OC)c(OC)c2)cc1 (stereo not drawn),2.35,1.37,2.36
Cc1nc(N)nc(N)c1-c1ccc(Br)cc1,9.9,8.21,7.53
Cc1ccc(Nc2nc3cc(Nc4ccnc(Nc5cccc(CS(C)(=O)=O)c5)n4)ccc3o2)cc1,4.03,2.49,0.38
CCCCCN1CCCN(Cc2cccc(NC(=O)c3ccc(Cl)c(Cl)c3)c2)CC1,-3.68,0.02,2.58
CCn1cc2c3c(cc(C(=O)N[C@@H](Cc4ccccc4)[C@H](O)CNCc4cccc(OC)c4)cc31)N(C)S(=O)(=O)CC2,1.89,3.02,2.18
Cc1cc(N(C)C)nc(Nc2ccc(NC(=O)COc3ccccc3)cc2)n1,2.72,7.92,-2.15
Cc1ccc2c(c1)c(C1CCN(C(=O)c3ccc([N+](=O)[O-])o3)CC1)cn2C,8.36,9.14,4.16

Compound,inhibition [1] [%],inhibition [2] [%],inhibition [3] [%]
Cc1cc(Nc2ccc(C(C)(C)C)cc2)c2[nH]ncc2n1,16.1,26.2,4.28
CC(=O)Nc1ncc(C(=O)Nc2cccc(-c3ccc(-c4nc5cc(C(F)(F)F)ccc5[nH]4)cc3)c2)s1,2.37,0.89,-0.63
O=C(Nc1ccccc1C(F)(F)F)Nc1nn(Cc2c(F)cccc2Cl)cc1Br,5.53,4.7,3.18
COc1cc2c(cc1C(F)(F)F)N(C(=O)Nc1cc(F)cc(-c3cccnn3)c1)CC2,-2.16,-2.17,2.7
Cc1[nH]cnc1CSCCN/C(=N\C#N)NCCCCCCCCN/C(=N/C#N)NCCSCc1nc[nH]c1C,2.45,2.15,2.98
CCn1c(C=Cc2cc(Br)ccc2O)nc2ccccc2c1=O,-1.02,0.39,0.51
COc1ccc(S(=O)(=O)NC2CCN(CCCOc3ccnc4cc(Cl)ccc34)C2)cc1OC (stereo not drawn),3.41,3.81,2.88
CN1CC[C@@H](Oc2cc(CNC(=O)c3ccc(-c4ccc(Cl)cc4)s3)ccc2C(F)(F)F)C1,-1.97,-1.98,-1.59
O=C(Nc1cccc(CN2CCCN(CC3CCCCC3)CC2)c1)c1ccc(Cl)c(Cl)c1,12.1,12.2,10.5
O=C(Nc1cccc(F)c1)N(Cc1ccc(-c2cccc(CN3CCNCC3)c2)cc1)C1CCN(Cc2ccccc2)CC1,7.44,6.99,6.85
CON=C1CCC(Cn2ccnc2)(c2ccc(Cl)cc2Cl)CC1 (stereo not drawn),7.4,2.3,4.22
COc1ccc(Cl)cc1NC(=O)C(C)N1CCN(S(=O)(=O)c2ccccc2F)CC1 (stereo not drawn),4.36,3.53,3.44
O=C(Nc1ccc(OC2CCN(Cc3ccc(F)cc3)C2)c(Cl)c1)c1ccoc1 (stereo not drawn),0.67,1.54,0.61
CC(C)(C)OC(=O)NCCc1cccc(-c2c[nH]c3ncc(-c4cccc(NS(C)(=O)=O)c4)cc23)c1,-0.22,-2.71,7.65
CC(C)C[C@@H](/C=N/N1CCOC1=O)NC(=O)[C@H](CC(C)C)NC(=O)c1ccc(F)cc1,7.39,11.5,6.1
Cc1nc2ccc3ccc(CNc4ccc(C(=O)N[C@@H](CCC(=O)O)C(=O)N[C@@H](Cc5cccs5)C(=O)O)c(F)c4)cc3c2c(=O)[nH]1,6.55,7.51,6.36
Cc1cc(C(=O)CN2C(=O)NC3(CCCc4ccccc43)C2=O)c(C)n1Cc1ccco1 (stereo not drawn),1.28,0.08,-1.89
O=C(Nc1ccc(CN2CCOCC2)cc1)c1ccc(-c2ccc(Cl)cc2)o1,-0.08,-0.82,-4.75
O=C(NCCOc1ccccc1)[C@H](Cc1ccccc1)Nc1ccnc(NCC2CCCCC2)n1,2.23,1.21,0.92
O=S(=O)(NC1CCN(c2ccnc3cc(Cl)ccc23)C1)c1ccc(F)cc1 (stereo not drawn),0.47,1.68,1.83
CCOc1cc(C(=O)NCCN2CCCCC2)ccc1-c1nc2cc(Cl)ccc2[nH]1,1.06,1.42,2.06
CCN(CC)CCCN(CCCN(CC)CC)c1cc(C)nc(Nc2ccc(Br)cc2)n1,0.34,0.99,-0.4
Cc1nc2nc(N)nc(N)c2c(C)c1Cc1cccc(C(F)(F)F)c1,-1.41,-2.48,-2.32
COc1ccc2nccc([C@@H](O)CN3CCC(NC(=O)c4cc5c(Cl)cc(Cl)cc5[nH]4)CC3)c2c1,5.68,7.48,0.08

Compound,inhibition [1] [%],inhibition [2] [%],inhibition [3] [%]
Cc1[nH]c(C)c(-c2ccc(Oc3ccc(F)cc3)cc2)c(=O)c1Cl,4.38,4.42,3.79
O=C(Nc1ccc(-c2ccc(-c3nc4ccccc4[nH]3)s2)cc1)Nc1ccc(F)c(F)c1F,0.57,-1.5,-0.77
Cc1cc(N/N=C/c2ccc([N+](=O)[O-])cc2)c2ccc(F)cc2n1,2.33,3.03,-1.86
CC(NC(=O)c1ccc(O)c(-c2ccc(Cl)c(Cl)c2)c1)C(=O)NCCN1CCCC1 (stereo not drawn),7.43,6.16,4.25
Cc1cccc2nc(-c3ccc(-c4cccc(CNC5CCN(C)CC5)c4)s3)[nH]c12,-2.43,2.74,-0.61
COc1ccc(-c2ccc(CNC(=O)c3ccc(C#N)cc3)c(F)c2)cc1CN1CCCN(C)CC1,0.92,0.66,-3.44
COc1cccc(CNC(=O)c2cccc(-c3cccc(CN4CCC(N5CCCC5)CC4)c3)n2)c1,4.26,4.42,6.93
Cc1nnc2c(N(C(=O)NCCc3ccccc3)C(=O)NCCc3ccccc3)cc3cc(Cl)ccc3n12,11.2,10.1,8.99
COc1ccc2ncc(F)c(CCN3CC[C@H](NC(=O)c4ccc5c(n4)NC(=O)CS5)[C@H](O)C3)c2n1,10.7,9.73,1.48
COc1ccc(CNCc2ccc(F)cc2)cc1-c1ccc(S(=O)(=O)NCCN2CCCC2)s1,2.3,3.11,5.96
COc1ccc2c(c1CNCCCCCCNCc1c(OC)ccc3c1CCCC3)CCCC2,11.1,8.33,7.55
O=C(NCc1ccc(Cl)c(Cl)c1)[C@H]1CNCCN1C(=O)c1ccccc1,2.83,1.69,2.44
Cc1cc(NCC2CCN(CC3CCCCC3)C2)nc(Nc2ccc(Cl)cc2)n1 (stereo not drawn),7.03,5.29,2.45
NC(=O)c1ccccc1Nc1nc(Nc2cc[nH]n2)ncc1Cl,6.52,4.28,7.47
CC(C)N1CCN(C(CN2CCN(CCCOc3ccc(-c4ccccc4)cc3)CC2)c2ccc(F)cc2)CC1 (stereo not drawn),60.6,32,103
Cc1ccnc(NC(=O)c2cc(-c3cccc([N+](=O)[O-])c3)nc3onc(C)c23)c1,6.8,7.59,4.35
COc1ccc2nccc([C@@H](O)CN3CCC(NCc4[nH]c5ccccc5c4F)CC3)c2c1,9.88,9.58,1.18
Cc1ccccc1CCNC(=O)c1ccc(N2CCN(c3ccncc3)CC2)nc1,3.94,1.96,0.46
COc1ccc(CNc2nccc3ccc(-c4ccc5nccn5c4)cc23)cc1,1.79,0.03,-1.93
Cc1cc(N[C@@H](Cc2ccccc2)C(=O)Nc2ccccc2)nc(NCCc2ccccn2)n1,4.62,4.95,3.53
N#Cc1ccc(NC(=O)NC2CCN(CCCCCNC(=O)/C=C/c3ccc(Cl)c(Cl)c3)CC2)cc1,3.11,3.17,6.31
c1ccc(CSC2=NNC(c3ccccn3)S2)cc1 (stereo not drawn),0.82,3.23,2.48
Cc1cc(C(=O)CN2C(=O)NC(C)(c3ccc4ccccc4c3)C2=O)c(C)n1Cc1ccco1 (stereo not drawn),-0.27,-1.11,-4.18

# Source: ChEMBL document CHEMBL3433997, “St. Jude Leishmania screening dataset” (2016)
